Only some compounds are listed: those with a hit (about 7.3% of all), similar ones and a draw of the others.
KinaseGlo FLuc: blocks Kinase-Glo luciferase, a counter-screen artifact | Q27757 | Kinase-Glo luciferase, ATP luminescence, 8 min | Potency, µM (titrated, usually from 38.3 µM), for inactives: at the highest dose activity change, negative = inhibition, actives largely listed as inhibitors | 0.28% of 200,000 active | AID 1379; further: on the % scale 0 is the no-effect control and ±100 the full control effect; nearly all actives have a fitted effect of over 60% in size
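Inhibition of Kinase-Glo luciferase light generation was assessed at 10 uM ATP in pH 7.2 imidazole buffer, with luminescence measured after eight minutes at ambient temperature.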
NPC1 prom act: activates the NPC1 promoter | AID 485313 | Potency, µM (titrated, usually from 9.22 µM), inactives show at the top dose activation, most hits filed as activators | Huh7 NPC1 promoter luciferase reporter, 24 h | 2.4% of 320,000 active; further: % of control where 0% means no effect; nearly all actives have a fitted effect of over 60% in size
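Luciferase expression driven by the NPC1 promoter was measured in stably transfected Huh7 cells after a 24 h compound incubation, using a luciferase reagent and a luminescence read.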
ELG1 genotox: inducers of genotoxicity in HEK293T ELG1-luciferase cells. HEK293T ELG1-luciferase reporter, luminescence, 16 h. Potency, µM (series often up to 46 µM), inactives show at the highest dose activity change, positive = activation, hits mostly activators. 1.3% of 330,000 active; further: % of control where 0% means no effect; nearly all actives have a fitted effect of over 60% in size
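DMSO vehicle served as control against compound-treated ELG1-luciferase HEK293T cells; exposure lasted 16 hr at 37 °C and 5% CO2, followed by ONE-Glo luminescence detection after 30 min.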
FLuc counter: inhibits or activates purified firefly luciferase, miR-21 counter-screen. P08659. purified FLuc, Km substrates, luminescence inhibition. Potency, µM (titrated, usually from 57.5 µM), for inactives: at the highest dose activity change, negative = inhibition, usual class: inhibitors. 6.9% of 360,000 active. AID 588342;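 further: plate controls were vehicle for no effect and reference inhibitor for full effect; nearly all actives have a fitted effect of over 55% in size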
Target sequence (P08659 whole entry, looked up): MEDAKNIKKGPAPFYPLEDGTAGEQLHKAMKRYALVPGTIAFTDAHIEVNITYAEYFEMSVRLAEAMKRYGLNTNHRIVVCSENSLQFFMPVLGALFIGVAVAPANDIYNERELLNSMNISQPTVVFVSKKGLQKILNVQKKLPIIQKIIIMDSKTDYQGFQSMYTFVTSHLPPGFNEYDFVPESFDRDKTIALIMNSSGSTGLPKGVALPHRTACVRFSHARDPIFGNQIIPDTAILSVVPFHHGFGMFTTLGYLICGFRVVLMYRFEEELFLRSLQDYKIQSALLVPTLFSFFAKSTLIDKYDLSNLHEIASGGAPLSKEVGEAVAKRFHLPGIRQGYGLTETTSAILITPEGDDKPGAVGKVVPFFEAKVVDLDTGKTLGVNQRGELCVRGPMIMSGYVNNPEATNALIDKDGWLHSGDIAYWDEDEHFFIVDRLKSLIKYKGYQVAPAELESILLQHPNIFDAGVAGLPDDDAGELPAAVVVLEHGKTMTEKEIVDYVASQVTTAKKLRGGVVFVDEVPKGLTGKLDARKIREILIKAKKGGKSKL
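Purified P. pyralis luciferase (10nM final) with 10uM D-luciferin and 10uM ATP (Km levels) in 50mM Tris acetate pH 7.5, 10mM Mg acetate, 0.01% Tween-20, 0.05% BSA; qHTS 6-point titration, ~60 µM downward; luminescence read.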
SMN2 splice up: enhancers of SMN2 splice variant expression; 2.8% of 210,000 active; Potency, µM (highest dose often 46.1 µM), for the others: top-dose activity change, positive = activation, actives largely listed as activators; HEK293 SMN2-luciferase splicing reporter, luminescence, 30-36 h; further: % of control where 0% means no effect; nearly all actives have a fitted effect of over 55% in size
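HEK293 cells carry an SMN2 minigene-luciferase reporter in which exon 7 inclusion puts luciferase in frame. Cells were seeded at 2000 cells/well, attached for 10-12 hours, then exposed to compounds for 30-36 hours at 37C before ONE-Glo luminescence.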
Rab9 promoter act: Rab9 promoter activation | Huh7 Rab9 promoter-luciferase reporter, luminescence, 24 h | Potency, µM (highest dose often 9.22 µM), without a hit: at the top dose activation, negative = inhibition, actives largely listed as activators | 2.8% of 320,000 active | AID 485297; further: % of control where 0% means no effect; nearly all actives have a fitted effect of over 60% in size
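Luminescence read-out: Huh7 cells stably expressing Rab9-luciferase, treated 24 h with compound at 37 °C, then lysed with luciferase reagent for 10 min at ambient before reading.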
* marks the source's active call; other numbers are inactive results; [ ] = dose if it differs, or a comment. The call rests on the fitted dose curve; in most records, active means well fitted curve in the direction sought with a large enough effect; inconclusive means small, poorly fitted or top-dose-only effect, or another doubt; inactive means no such curve, though single readings can be large; an effect the other way counts as inactive or inconclusive. Potency means the concentration at half of the fitted maximal effect.

`CN(C)S(=O)(=O)Oc1cccc(C(=O)Nc2ccc(Cl)c(Cl)c2)c1` gave KinaseGlo FLuc -3.1%, NPC1 prom act 3.55µM*, ELG1 genotox 15.5%, FLuc counter 4.78µM*, SMN2 splice up 5.8% and Rab9 promoter act 2µM*.
For CC(C)Oc1ccc2c(=O)c3cc(C(=O)O)ccc3oc2c1 the results were KinaseGlo FLuc 3.1%.
CSc1ccc(CN(C)C(=O)c2cc3ccccc3o2)cc1 was read as NPC1 prom act 21.6%, ELG1 genotox 7.6%, FLuc counter 16.9µM* and Rab9 promoter act -0.9%.
Screening Nc1ccc(C(=O)OCc2nc3c(ccc4ccccc43)[nH]2)cc1 returned KinaseGlo FLuc -1.3%, NPC1 prom act 24.7%, ELG1 genotox inconclusive, FLuc counter 13.5µM*, SMN2 splice up 154.4% and Rab9 promoter act inconclusive.
For Cc1cc(C)cc(NC(c2cccc(Cl)c2)c2nnc(-c3ccccc3)o2)c1 (configuration not stated) the results were FLuc counter -17.4% and SMN2 splice up 8.2%.
For C/C(=N\Nc1ccc(C(=O)O)cc1)c1nc2ccccc2n1C the results were KinaseGlo FLuc 0.9%, NPC1 prom act 0.562µM*, ELG1 genotox inconclusive, FLuc counter 10.7µM*, SMN2 splice up 10µM* and Rab9 promoter act 1.12µM*.
For Cc1ccc(CNC(=O)CSc2ncc(S(=O)(=O)c3ccc(Br)cc3)c(=O)[nH]2)cc1 the results were FLuc counter 6.75µM* and SMN2 splice up -1.5%.
CC(=O)CSc1nc2ccccc2o1 was read as KinaseGlo FLuc 3.8%, NPC1 prom act 5.2%, ELG1 genotox inconclusive, FLuc counter -15.7%, SMN2 splice up 2.6% and Rab9 promoter act 19.2%.
O=C(NC1(C(F)(F)F)NC(=O)N(CCc2ccccc2)C1=O)c1ccccc1Cl (configuration not stated) was read as FLuc counter -9.8% and SMN2 splice up -2.7%.
`Cc1[nH]c2ccc3ncccc3c2c1C` gave KinaseGlo FLuc -3.6%, NPC1 prom act 1.0%, ELG1 genotox 2.5%, FLuc counter 21.3µM*, SMN2 splice up -30.4% and Rab9 promoter act 3.4%.
`CC1CCc2c(sc3ncnc(NCc4cccnc4)c23)C1` (configuration not stated) gave KinaseGlo FLuc -1.7%, NPC1 prom act 5.9%, ELG1 genotox -0.4%, FLuc counter 26.9µM*, SMN2 splice up 29.3% and Rab9 promoter act -7.9%.
For Cc1ccc(NC(=O)COC(=O)C2=COCCO2)cc1 the results were KinaseGlo FLuc -3.5%, NPC1 prom act -3.5%, ELG1 genotox 8.0%, FLuc counter inconclusive, SMN2 splice up -5.2% and Rab9 promoter act 1.7%.
COc1cc(OC)c(NS(=O)(=O)c2c(C(=O)N3CCCCCC3)c(C)n(C)c2C)cc1Cl was read as FLuc counter -8.1%.
Screening COc1ccc(/C=N/NC(=O)c2ccccc2Cl)cc1CSc1nc2ccccc2s1 returned KinaseGlo FLuc 1.1%, NPC1 prom act -17.3%, ELG1 genotox inconclusive, FLuc counter -1.3%, SMN2 splice up -43.4% and Rab9 promoter act 1.8%.
`Cc1c(Cl)cccc1-n1c(SCC(=O)NCc2ccccc2)nc2n[nH]c(C)c2c1=N` gave FLuc counter -0.1%.
`OC[C@H]1O[C@H](n2cnc3c(N[C@H]4CCC[C@@H]4O)ncnc32)[C@H](O)[C@@H]1O` gave NPC1 prom act 7.6%[46.1 µM] and Rab9 promoter act 2.9%[46.1 µM].
COc1ccc(S(=O)(=O)Nc2cc3c(cc2NCc2ccccc2)n(C)c(=O)n3C)cc1OC was read as FLuc counter inconclusive and SMN2 splice up 3.55µM*.
For Cc1cc(C)n(C(=O)/C=C/c2cccs2)n1 the results were NPC1 prom act -10.4%, ELG1 genotox 3.7%, FLuc counter 16.9µM* and Rab9 promoter act -3.5%.
For Cc1ccc(C)c(NC(=O)N2CCN(C(=O)c3nsc4ccccc34)CC2)c1 the results were FLuc counter 0.3%.
`CCOC(=O)C(=Cc1ccc(OCc2ccc([N+](=O)[O-])cc2)c(OC)c1)C(=O)OCC` gave KinaseGlo FLuc 2.6%, NPC1 prom act -3.1%, ELG1 genotox -8.8%, FLuc counter 15.1µM*, SMN2 splice up -12.8% and Rab9 promoter act -2.3%.
Screening Oc1ccc2ccccc2c1C=Nc1ccc(N2CCOCC2)cc1 returned KinaseGlo FLuc -7.3%, NPC1 prom act 1.5%, ELG1 genotox -4.9%, FLuc counter 6.01µM*, SMN2 splice up 25.5% and Rab9 promoter act 10.6%.
NC(=O)C1CCN(c2nc(-c3ccc(Br)cc3)cs2)CC1 was read as KinaseGlo FLuc -2.2%, NPC1 prom act inconclusive, ELG1 genotox 6.51µM*, FLuc counter -13.1%, SMN2 splice up 3.98µM* and Rab9 promoter act 2.51µM*.
Screening Cc1cc(C)cc(S(=O)(=O)Nc2cccc(-c3ccc(N4CCOCC4)nn3)c2)c1 returned FLuc counter 12µM*.
Screening O=C(c1ccc2c(c1)OCO2)n1nnc2ccccc21 returned KinaseGlo FLuc -18.1%, NPC1 prom act -3.2%, ELG1 genotox -1.1%, FLuc counter 6.75µM*, SMN2 splice up -8.4% and Rab9 promoter act 1.0%.
`O=C(COc1ccc(Br)cc1Cl)Nc1ncn[nH]1` gave FLuc counter 2.13µM* and SMN2 splice up inconclusive.
For CCC(=O)Nc1ccc(-c2ccc(N3CCC(C)CC3)nn2)cc1 the results were NPC1 prom act 2.82µM*, ELG1 genotox inconclusive, FLuc counter 9.53µM* and Rab9 promoter act 1.41µM*.
For O=C1CC(=Nc2ccccc2)NN1c1ccccc1 the results were KinaseGlo FLuc 1.9%, NPC1 prom act -0.6%, ELG1 genotox -6.1%, FLuc counter 16.9µM*, SMN2 splice up -2.2% and Rab9 promoter act 1.4%.
Cc1ccc(Cn2c(CN3CCC(C(=O)NCCc4ccccc4)CC3)cc3ccccc32)cc1 was read as FLuc counter -1.6%.
COc1cc2c(cc1OC)C(COc1cc(C)cc(C)c1)N(C(=O)C(C)(C)C)CC2 (configuration not stated) was read as FLuc counter 4.1%.

High-throughput results as filed in PubChem BioAssay.
